Cav3 T inh – inhibitors of human Cav3.2 T-type calcium channel; Cav3.2-expressing cells, Fluo-4 calcium fluorescence FDSS; stronger effect = lower value; actives 4% (n = 100,000); AID 449739; B-score at 10 µM; O95180;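 active = single-dose well whose peak fluorescence ratio is a statistical outlier from its plate by either plate-standardised score or position-corrected B-score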
DAT uptake mod – human DAT dopamine uptake with cocaine, either direction; Q01959; LLC-PK1 hDAT cells, [14C]-dopamine uptake with cocaine IC80; actives deviate in either direction; B-score at 10 µM; actives 1.3% (n = 110,000);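 active = Z score or B-score, a plate-position-corrected score, falls beyond the plate's 99.7% confidence bounds, in either direction; inactive = both scores lie inside the 99.7% bounds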;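 note: scored against the spread of the other compound wells on the same plate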
PLAP activator – activates human placental alkaline phosphatase; activation fold at 20 µM; purified PLAP enzyme, luminescent substrate read-out; stronger effect = higher value; P05187; actives 1.2% (n = 96,000); in the data active = activation fold above about 2
PostGolgi yeast – growth inhibition of a yeast mutant, post-Golgi transport screen; post-Golgi transport phenotypic cell assay; inhibition, % at 10 µM; actives 0.9% (n = 98,000); AID 739;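 note: yeast cells grown in 1536-well plates; yeast grown about 18 h at 30C before absorbance read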
PostGolgi ctrl – growth of the yeast control strain, post-Golgi counter-screen | actives 5% (n = 98,000) | efflux-deficient yeast background strain, growth absorbance A615, 16 h | inhibition, % at 10 µM | AID 738
D1 mod – allosterically modulates the human D1 dopamine receptor; HEK293 D1, CRE-luciferase, dopamine EC30 potentiation; actives deviate in either direction; AID 641; actives 5.9% (n = 58,000); B-score at 10 µM;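 active = luminescence count or its row- and column-corrected plate score outside the 99.7% band of the plate's sample wells, on either side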
* marks the source's active call; other numbers are inactive results; x = no result shown. Hits are enriched below; roughly 12% of the tested compounds scored in any of these assays. Cut-off read from the data, not from the text of the source, unless noted: active = inhibition above about 30%; inactive = the rest.

SMILES	Cav3 T inh	DAT uptake mod	PLAP activator	PostGolgi yeast	PostGolgi ctrl	D1 mod
O=C(COC(=O)C12CC3CC(CC(C3)C1)C2)NC12CC3CC(CC(C3)C1)C2	-2.8	0.64	1.1	13	33*	x
O=C(CSc1nnc2sc3ccccc3n12)NCc1ccc2c(c1)OCO2	-0.59	0.56	x	x	x	-0.0052
CC(C)(C)c1ccc(OCc2nc(-c3ccccn3)no2)c(Br)c1	-3.2	0.052	1.5	-1	32*	-3.1
CCC(C)(C)n1nnnc1C(c1ccc2ncccc2c1)N1CCN2CCCC2C1 (stereo not drawn)	0.52	1.3	1.2	11	5	0.24
CCC1Oc2ccc(C)cc2N(CC(=O)NCc2cccc(OC)c2)C1=O (stereo not drawn)	-1.1	0.78	1.1	15	33*	-1.1
CC(=O)NC(CCS(C)(=O)=O)C(=O)Nc1cc(Cl)ccc1Cl (stereo not drawn)	0.23	-0.48	1.1	-3	32*	-0.26
CCCCCCCCNc1ncnc2ccccc12	-2.4	-1.7	10	44*	9	x
CCCOc1ccc(C(C)=O)cc1CSc1nc(O)cc(=O)[nH]1	1.4	0.61	1.3	14	-5	x
Cc1cc(C(=O)CN2C(=O)c3ccccc3S2(=O)=O)c(C)n1-c1ccccc1	-3.4	1.4	1.1	4	26	-5*
CCCn1c(C)cc(C(=O)CN2C(=O)c3ccccc3C2=O)c1C	x	x	x	x	x	-0.54
COc1ccccc1NC(=O)N(CCN1CCCC1)Cc1cc2cc(C)ccc2[nH]c1=O	-0.29	2.3	x	x	x	x
O=C1c2cnc3nc(SCc4cccc(Cl)c4)nn3c2CC2c3ccccc3CCN12 (stereo not drawn)	-3.7	0.12	1.3	16	42*	x
Cc1ccc(/C=N/c2sc3c(c2C#N)CCC3)o1	-0.1	0.026	1.1	-8	19	x
COc1ccc(-c2cc(CNC(=O)CN(C)Cc3ccccc3)on2)cc1	x	x	1.3	5	10	x
COCCn1c(=NC(=O)c2ccc3c(c2)OCO3)c(C#N)cc2c(=O)n3cccc(C)c3nc21	1.6	-2.2*	1	1	6	0.7
COc1ccc(NC(=O)N2CCCC(c3nc(-c4ccc(C(C)C)cc4)no3)C2)cc1 (stereo not drawn)	-1.3	1.3	1.3	-9	24	-0.85
CCn1c(SCC(=O)NCc2ccc3c(c2)OCO3)nnc1-c1c[nH]c2ccccc12	-0.68	1	x	x	x	-0.18
Cc1ccccc1-n1c(SCc2ccccn2)nc2n[nH]c(C)c2c1=N	0.74	0.85	2.3*	-4	21	2.3
Fc1ccc(C(c2nnnn2C2CCCC2)N(Cc2ccco2)CC2CCCO2)cc1 (stereo not drawn)	-4*	-0.065	1.5	10	27	x
Clc1ccc2[nH]c3c(NCCN4CCOCC4)ncnc3c2c1	1.4	-0.51	1	15	30*	3.2
CCn1c(C(O)c2ccccc2)nc2ccccc21 (stereo not drawn)	0.85	0.2	1.4	1	4	x
COc1ccccc1C(c1nnnn1CCc1ccccc1)N1CCCCCC1 (stereo not drawn)	-9*	-0.95	1.2	-3	3	x
O=C(Nn1cnnc1)c1cc2c(s1)CCCCC2	x	x	0.9	-2	3	-0.1
O=C(Nc1ccccc1OC(F)F)c1ccc(Br)o1	x	-2.5*	1	7	11	1.4
Cc1onc(-c2ccccc2Cl)c1C(=O)Nc1ccc(F)c(F)c1	-4.1*	-0.92	0.9	0	20	0.078
SMILES	Cav3 T inh	DAT uptake mod	PLAP activator	PostGolgi yeast	PostGolgi ctrl	D1 mod
O=C(NC(=S)Nc1ccccc1)c1csnn1	-0.87	-0.28	1.1	-3	-5	x
CCCCN1C=C(C(=O)OC)C(c2ccccc2C(F)(F)F)C(C(=O)OC)=C1	0.19	3.1*	0.9	-3	10	x
COc1cccc2sc(Nc3nnc(-c4cccs4)o3)nc12	-5.6*	-0.41	1	-3	-4	x
COc1ccc(S(=O)(=O)Nc2c(C)ccc3nsnc23)cc1OC	-0.0023	-0.45	1.3	-11	4	1.3
CC(C)NS(=O)(=O)c1ccc(OCC(=O)Nc2cccc3ccccc23)cc1	-3.6*	-0.037	0.9	3	23	x
O=S(=O)(NCCN1CCCC1)c1cccc2cccnc12	-0.15	0.4	1.3	-7	2	0.29
COc1ccc(NC(=O)CSc2nc3c(c(=O)n2-c2ccc(C)cc2)SCC3)c(OC)c1	x	x	x	x	x	0.011
Cc1cccc2sc(NC(=O)CN(C)S(=O)(=O)c3ccc(Br)s3)nc12	x	0.28	1	4	70*	x
Cc1ccc(C(=O)Nn2cnc3scc(-c4cccs4)c3c2=O)c(O)c1	-3.5*	-0.83	1.2	-2	20	x
c1ccc(C2Nc3ccccc3-c3nc4ccccc4n32)cc1 (stereo not drawn)	-2.1	-0.26	0.7	0	1	x
Cc1ccc(C(=O)Nc2cc3c(oc2=O)CCCC3=O)cc1	0.76	-0.93	1	3	11	x
CCC(Sc1nc(N)cc(N)n1)C(=O)O (stereo not drawn)	0.9	-0.0054	0.8	-5	5	x
CN1CCN2c3ccccc3Cc3ccccc3C2C1 (stereo not drawn)	0.4	1.4	x	x	x	-7*
COc1ccc2nc(SCC(=O)Nc3ccc4sc(C)nc4c3)c(C#N)cc2c1	-0.49	0.2	1	-7	1	x
O=c1c2c(-c3ccccc3)csc2ncn1/N=C/c1c2ccccc2cc2ccccc12	-1.8	-0.11	1.3	-2	19	x
Cc1ccc(S(=O)(=O)CCc2nnc(N)s2)cc1	-0.1	-0.66	0.9	11	-4	x
Cc1[nH][nH]c(=O)c1C(c1ccc(-c2ccc(Cl)c(Cl)c2)o1)c1c(C)[nH][nH]c1=O	x	-0.016	2.9*	0	7	x
COc1ccc(-c2noc(CCC(=O)Nc3cccc(C)c3)n2)cc1	-0.33	0.33	1.2	-4	3	-0.1
Cc1ccc(C)c(C(C)NC(=O)C2C3CCC(O3)C2C(=O)O)c1 (stereo not drawn)	0.36	0.0033	0.9	3	-3	0.26
Cc1cc(O)c(C(C)C)cc1N=C1CSC(=O)N1	-0.88	0.75	1.1	3	2	-0.44
Cc1ccc(-c2nnn(CC(=O)NC3CC4CCC3C4)n2)cc1 (stereo not drawn)	-1.6	0.49	0.9	3	0	0.033
CC1Cc2ccccc2N1S(=O)(=O)c1cccs1 (stereo not drawn)	-1.3	-0.63	0.9	0	7	0.66
CC(C)(C)c1[nH]nc2c1C(Cc1ccccc1)C(C#N)=C(N)O2 (stereo not drawn)	-3	0.45	1.7	-7	40*	-0.58
COc1ccc(-c2onc3ccc(Cl)cc23)cc1OC	x	x	x	x	x	13*
CCOC(=O)c1sc(Nc2nc3c(OC)cccc3s2)nc1C	0.64	1.2	0.9	-2	10	-0.61
COc1ccc(-c2noc(CCC(=O)NCCN3CCN(c4ccccc4F)CC3)n2)cc1	-1.5	1.4	1.7	1	7	-2.8*
CCCNC(=O)c1ccccc1NC(=O)c1ccc(CSc2ccccc2)cc1	-2.2	1.9	1.1	12	80*	x
CC(=O)c1ccccc1Oc1nc(CN2CCOCC2)nc2scc(-c3cccs3)c12	-2.2	0.82	1.7	-3	42*	0.02

Screens (PubChem)
